Compounds with a hit are over-represented: about 1.6% of the library has one in this group of screens.
HTR5A inv ctr: inverse agonist of human HTR5A in OPRM1-OPRD1 counter-screen | inhibition, % at 9.3 µM | P47898 | HTR5A cell line, luminescence, inverse agonism | 340,000 compounds, 0.083% hits; in the data active = inhibition mostly above about 23%, no sharp cut-off; inactive = mostly below about 18%
Target sequence (P47898 whole entry, looked up): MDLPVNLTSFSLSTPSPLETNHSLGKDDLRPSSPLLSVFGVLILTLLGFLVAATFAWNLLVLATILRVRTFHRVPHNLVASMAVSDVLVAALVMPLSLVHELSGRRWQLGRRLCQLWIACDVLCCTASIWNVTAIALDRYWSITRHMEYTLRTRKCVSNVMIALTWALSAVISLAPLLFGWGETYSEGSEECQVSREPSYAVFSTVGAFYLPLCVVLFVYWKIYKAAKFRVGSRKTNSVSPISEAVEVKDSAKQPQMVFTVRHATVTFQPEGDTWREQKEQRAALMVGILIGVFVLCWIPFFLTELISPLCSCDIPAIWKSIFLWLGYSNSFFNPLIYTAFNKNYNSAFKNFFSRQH
HTR5A ag: counter-screen for OPRM1-OPRD1 agonists: human HTR5A agonism; activation, % at 9.3 µM; 340,000 compounds, 0.61% hits; HTR5A agonist assay, luminescence, cell-based; P47898; in the data active = activation mostly above about 9.5%, no sharp cut-off; inactive = mostly below about 7.6%
NALP1 yeast inh: NALP1 inhibition; inhibition, % at 10 µM; 280,000 compounds, 0.61% hits; S. cerevisiae NALP1/ASC/caspase-1 growth, X-gal OD620, 72 h; in the data active = inhibition mostly above about 24%, no sharp cut-off; inactive = mostly below about 32%
MOR-DOR ag: OPRM1-OPRD1 heterodimerization agonism; P35372+P41143; cells, luminescence; activation, % at 9.3 µM; 340,000 compounds, 0.3% hits; AID 504326; in the data active = activation above about 18%
MOR-DOR inv ag: mu-delta opioid heterodimer inverse agonism; P35372+P41143; cell-based MOR-DOR heterodimer luminescence; inhibition, % at 9.3 µM; 340,000 compounds, 0.21% hits; in the data active = inhibition above about 22%, passing the limit was not always enough
PolyA inh: inhibitors of polyadenylation in S. cerevisiae | S. cerevisiae SKY197-pL101 polyadenylation reporter, beta-gal luminescence; efflux-impaired pdr1/pdr3 knockout yeast; score 100 = 6 SD above DMSO | activity score, % at 12 µM | 300,000 compounds, 0.02% hits | AID 1875;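 active = lowest replicate activity score at least 50, where 100 means six control SD above control mean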;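 also: yeast exposed to compound for 9 h at 30 °C; higher score means more reporter readthrough which indicates perturbed polyadenylation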
A number is an active result.

`CCOc1ccc(N2C(=O)CC(NCCc3ccncc3)C2=O)cc1` (stereo unspecified) gave HTR5A inv ctr inactive, HTR5A ag inactive, NALP1 yeast inh inactive, MOR-DOR ag inactive, MOR-DOR inv ag inactive and PolyA inh inactive.
`O=C(N/N=C/c1cc(Cl)ccc1O)c1ccccc1Br` gave HTR5A inv ctr inactive, HTR5A ag 12, NALP1 yeast inh inactive, MOR-DOR ag inactive, MOR-DOR inv ag inactive and PolyA inh inactive.
Screening COc1ccc([N+](=O)[O-])cc1NC(=O)CSCc1cc(C)cc(C)c1 returned HTR5A inv ctr inactive, HTR5A ag inactive, NALP1 yeast inh inactive, MOR-DOR ag inactive, MOR-DOR inv ag inactive and PolyA inh inactive.
Screening CCOC(=O)c1ccc(N2C(=O)C=CC2=O)cc1 returned HTR5A inv ctr inactive, HTR5A ag inactive, NALP1 yeast inh 108, MOR-DOR ag inactive, MOR-DOR inv ag inactive and PolyA inh inactive.
`CCOC(=O)c1c(C)[nH]c(C(=O)OC(C)C(=O)NC2CCCCC2C)c1C` (stereo unspecified) gave HTR5A inv ctr inactive, HTR5A ag inactive, MOR-DOR ag inactive and MOR-DOR inv ag inactive.
`O=C1Nc2c(Br)cccc2C1=O` gave HTR5A inv ctr inactive, HTR5A ag inactive, MOR-DOR ag inactive and MOR-DOR inv ag inactive.
For COc1ccc(NC(=O)C2CCN(S(=O)(=O)c3ccc4c(c3)NC(=O)C(C)S4)CC2)cc1 (stereo unspecified) the results were HTR5A inv ctr inactive, HTR5A ag inactive, NALP1 yeast inh inactive, MOR-DOR ag inactive, MOR-DOR inv ag inactive and PolyA inh inactive.
For CCN(CC)C(=O)CSc1ncnc2sc(-c3ccccc3)cc12 the results were HTR5A inv ctr inactive, HTR5A ag 9.3, NALP1 yeast inh inactive, MOR-DOR ag inactive, MOR-DOR inv ag inactive and PolyA inh inactive.
Screening CC(=O)Nc1ccc(NC(=O)CNC(=O)c2cccc(C)c2)cc1 returned HTR5A inv ctr inactive, HTR5A ag inactive, NALP1 yeast inh inactive, MOR-DOR ag inactive, MOR-DOR inv ag inactive and PolyA inh inactive.
For COc1ccc(N2CCN(S(=O)(=O)c3cc4c(cc3C)N(C(C)=O)CCO4)CC2)cc1 the results were HTR5A inv ctr inactive, HTR5A ag inactive, NALP1 yeast inh inactive, MOR-DOR ag inactive, MOR-DOR inv ag inactive and PolyA inh inactive.
Screening O=C(/C=C/c1cccc([N+](=O)[O-])c1)Nc1ccccn1 returned HTR5A inv ctr inactive, HTR5A ag inactive, NALP1 yeast inh 23, MOR-DOR ag inactive, MOR-DOR inv ag inactive and PolyA inh inactive.
For Cn1c(/C(C#N)=C/c2cccc(O)c2)nc2ccccc21 the results were HTR5A inv ctr inactive, HTR5A ag inactive, NALP1 yeast inh 41, MOR-DOR ag inactive, MOR-DOR inv ag inactive and PolyA inh inactive.
`Cc1nnc(SCC(=O)Nc2ccc(S(N)(=O)=O)cc2)n(N)c1=O` gave HTR5A inv ctr inactive, HTR5A ag inactive, MOR-DOR ag inactive and MOR-DOR inv ag inactive.
O=C(CCC(=O)c1ccc(F)cc1)Nc1cc(Cl)cc(Cl)c1 was read as HTR5A inv ctr inactive, HTR5A ag inactive, NALP1 yeast inh inactive, MOR-DOR ag inactive, MOR-DOR inv ag inactive and PolyA inh inactive.
Screening O=S(=O)(Cc1cc(N2CCOCC2)nc(-c2ccccn2)n1)c1ccccc1 returned HTR5A inv ctr inactive, HTR5A ag inactive, NALP1 yeast inh 22, MOR-DOR ag inactive, MOR-DOR inv ag inactive and PolyA inh inactive.
`CCN1/C(=C/c2ccc3cccc(C)c3[n+]2CC)Sc2ccccc21` gave HTR5A inv ctr inactive, HTR5A ag inactive, NALP1 yeast inh 34, MOR-DOR ag inactive, MOR-DOR inv ag inactive and PolyA inh inactive.
`CNCc1ccccc1Sc1cc(O)ccc1O` gave HTR5A inv ctr inactive, HTR5A ag inactive, NALP1 yeast inh 56, MOR-DOR ag inactive and MOR-DOR inv ag inactive.
Screening NCCC(=O)N1c2ccccc2Sc2ccccc21 returned HTR5A inv ctr inactive, HTR5A ag inactive, NALP1 yeast inh 36, MOR-DOR ag inactive, MOR-DOR inv ag inactive and PolyA inh inactive.
Screening Cc1cc(C(=O)CSc2nnc(CCC(N)=O)n2C)c(C)n1C1CC1 returned HTR5A inv ctr inactive, HTR5A ag inactive, MOR-DOR ag inactive and MOR-DOR inv ag inactive.
For COCCn1c(-c2ccccc2)cnc1SCC(=O)Nc1cccc2ccccc12 the results were HTR5A inv ctr inactive, HTR5A ag inactive, NALP1 yeast inh 74, MOR-DOR ag inactive, MOR-DOR inv ag inactive and PolyA inh inactive.

Compound activity from PubChem.
